Common to all, as to test: qHTS profiling for inhibitors of Plasmodium falciparum proliferation (AID 504749); further: nearly all actives have a fitted effect of over 60% in size
Common to all, as to details: P. falciparum in erythrocytes, SYBR Green DNA, 72 h; series mostly up to 28.7 µM
Background: qHTS replaces the single test concentration by a dilution series.

In one test the test system is CP237. An outline of the steps:
(§1)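 Parasite proliferation within erythrocytes, 72 h exposure. Endpoint: SYBR Green I fluorescence after overnight lysis at room temperature. Controls: 0.29 uM artemisinin, DMSO.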

For the next test, the system named is CP238. The procedure, abridged:
as §1

For a further test, the system named is CP247. The procedure, abridged:
as §1

For the next test, the system named is CP250. An outline of the steps:
as §1

The next test deals with CP252. The procedure, abridged: as §1
The subject of the next test is CP256. An outline of the steps:
as §1

For another test, the system named is CP262. The procedure, abridged: as §1
In a further test the test system is CP265. The procedure, abridged:
as §1

In the next test the test system is CP266. An outline of the steps: as §1
The subject of the next test is CP260. The procedure, abridged:
as §1

Inconclusive results are not listed. Active and inactive are the calls of the source. The call rests on the fitted dose curve; in most records, active means well fitted inhibition curve with a large enough effect; inconclusive means small, poorly fitted or top-dose-only effect; inactive means flat fitted curve, though single readings scatter.
Potency means the concentration at half of the fitted maximal effect.

In the case of `CCCCNc1c(C(=O)OCC)c(C)nc2c1cnn2CC`, the Potency result in the test on CP237, in the test with CP238, in the test on CP247, in the test on CP250, in the test on CP252 and in the test on CP256 was “inactive” each time. The Potency entry in the test with CP262, in the test on CP265 and in the test with CP266 was “inactive” throughout.

Turning to `C[C@]12CCC(=O)C=C1CC[C@@H]1[C@@H]2CC[C@@]2(C)[C@H]1CC[C@]2(O)C(=O)CO`, the Potency entry with CP237, in the test on CP238, in the test with CP247, in the test on CP252, with CP256 and in the test on CP260 was “inactive” each time. Moreover, the Potency entry in the test on CP262, in the test on CP265 and with CP266 was “inactive” throughout.

For `OCCN1CCN(CCCN2c3ccccc3C=Cc3ccccc32)CC1`, the Potency with CP237 is 5.01 µM (active); with CP238, 11.2 µM (active); with CP247 it was 5.01 µM (active); in the test with CP250, 6.31 µM (active); in the test on CP252, 6.31 µM (active); with CP256, 3.55 µM (active). The Potency in the test on CP260 is 5.01 µM (active); with CP262, 6.75 µM (active); in the test with CP265, 4.47 µM (active); in the test with CP266, 13.5 µM (active).

Turning to `CC(C)COCC(CN(Cc1ccccc1)c1ccccc1)N1CCCC1` (configuration not stated), the Potency in the test with CP237 was 5.01 µM (active). The Potency result in the test with CP238, in the test with CP247, with CP250, in the test on CP252, in the test with CP256 and with CP262 was “inactive” throughout. The Potency entry in the test with CP265 and in the test with CP266 was “inactive” each time.

On to `O=C(O)CP(=O)(O)O`, for which the Potency entry in the test with CP237, in the test on CP238, in the test with CP247, in the test on CP250, with CP252 and in the test with CP256 was “inactive” throughout. Besides, the Potency entry with CP260, with CP262, with CP265 and in the test with CP266 was “inactive” each time.

In the case of `Cc1scc2c1N(C(=O)CN1CCN(C)CC1)c1ccccc1NC2=O`, the Potency result with CP237, in the test with CP238, in the test on CP247, in the test with CP250, in the test with CP252 and in the test with CP256 was “inactive” throughout. For the same compound, the Potency result in the test with CP260, in the test on CP265 and with CP266 was “inactive” throughout.

With `CC(C)NNC(=O)c1ccncc1`, the Potency entry in the test on CP237, with CP238, with CP247, in the test on CP250, with CP260 and in the test on CP262 was “inactive” in each case. Besides, the Potency result with CP265 and with CP266 was “inactive” each time.

Take `COc1ccc([C@@H]2Sc3ccccc3N(CCN(C)C)C(=O)[C@@H]2OC(C)=O)cc1`: the Potency entry with CP237, with CP238, in the test on CP247, in the test with CP250, in the test on CP252 and with CP256 was “inactive” in each case. For the same compound, the Potency entry in the test with CP260, in the test with CP262, in the test on CP265 and with CP266 was “inactive” each time.

Turning to `CSc1ccc(C(=O)c2[nH]c(=O)[nH]c2C)cc1`, the Potency result in the test on CP237, with CP238, with CP247, in the test on CP250, in the test with CP252 and in the test with CP256 was “inactive” each time. The Potency result with CP260, in the test on CP262, in the test with CP265 and in the test on CP266 was “inactive” in each case.

For the compound `CC(C)(Oc1ccc(CCNC(=O)c2ccc(Cl)cc2)cc1)C(=O)O`, the Potency result in the test with CP237, in the test with CP238, with CP247, in the test with CP250, with CP252 and in the test on CP256 was “inactive” in each case. For the same compound, the Potency entry in the test on CP260, in the test with CP262, in the test on CP265 and in the test on CP266 was “inactive” throughout.

`O=C(O)CN(CCN(CC(=O)O)CC(=O)O)CCN(CC(=O)O)CC(=O)O`: the Potency result in the test on CP237, with CP238, in the test on CP247, in the test on CP250, in the test on CP252 and in the test on CP260 was “inactive” throughout. Also, the Potency entry with CP266 was “inactive”. Moreover, the Potency in the test with CP256 was 11.2 µM (active).

With `CCN(CC)CCCN(c1ccccc1)C1Cc2ccccc2C1`, the Potency in the test on CP237 is 2.82 µM (active); with CP238 it was 11.2 µM (active); in the test with CP247 it was 8.91 µM (active); in the test on CP250, 7.94 µM (active); with CP252, 10 µM (active); in the test with CP256, 4.47 µM (active). The Potency in the test on CP260 was 2.82 µM (active); with CP265, 3.98 µM (active); in the test on CP266 it was 8.49 µM (active).

On to `CCN1CCc2nc(N)oc2CC1`, for which the Potency result with CP237, in the test with CP238, in the test with CP247, in the test on CP250, with CP252 and with CP256 was “inactive” throughout. Also, the Potency result with CP260, with CP262, in the test with CP265 and in the test with CP266 was “inactive” each time.

For the compound `OC(CCN1CCCCC1)(c1ccccc1)C1CCCCC1` (configuration not stated), the Potency entry with CP237, in the test on CP238, with CP247, in the test on CP250, in the test with CP252 and with CP256 was “inactive” in each case. Moreover, the Potency result in the test with CP262 and with CP266 was “inactive” in each case.

As for `CN1CCN(C2=Nc3ccccc3Oc3ccc(Cl)cc32)CC1`, the Potency entry in the test on CP237, with CP238, in the test on CP247, in the test with CP250, in the test with CP252 and with CP256 was “inactive” throughout. Besides, the Potency result in the test on CP260, in the test with CP262, with CP265 and in the test on CP266 was “inactive” throughout.

Turning to `C[N+](C)(C)CCOC(N)=O`, the Potency entry in the test on CP237, with CP238, with CP247, in the test on CP250, in the test on CP252 and with CP256 was “inactive” throughout. Moreover, the Potency entry in the test with CP260, in the test on CP262, with CP265 and in the test on CP266 was “inactive” throughout.

Regarding `CCn1ccnc1CC1COc2ccccc2O1` (configuration not stated), the Potency entry with CP237, in the test with CP238, with CP247, with CP250, with CP252 and in the test with CP256 was “inactive” throughout. Besides, the Potency entry with CP262, in the test with CP265 and in the test with CP266 was “inactive” each time.

Consider `CC(N=C(NC#N)Nc1ccncc1)C(C)(C)C` (configuration not stated), for which the Potency result in the test with CP237, in the test with CP238, with CP247, in the test with CP250, in the test with CP252 and with CP256 was “inactive” each time. Moreover, the Potency result in the test on CP260, in the test with CP265 and with CP266 was “inactive” each time.

With `CCNC(=O)N1CCN(CCCC(c2ccc(F)cc2)c2ccc(F)cc2)CC1`, the Potency in the test with CP237 is 2.51 µM (active); in the test on CP238, 3.16 µM (active); in the test on CP247, 1 µM (active); in the test on CP250, 1 µM (active); with CP252, 3.98 µM (active); in the test on CP256, 0.794 µM (active). Further, the Potency in the test on CP260 is 3.16 µM (active); with CP262, 3.01 µM (active); with CP265, 0.794 µM (active); in the test with CP266, 6.01 µM (active).

Consider `COc1cc2c(cc1OC)-c1cc(=Nc3c(C)cc(C)cc3C)n(C)c(=O)n1CC2`, for which the Potency in the test on CP237 is 3.16 µM (active); with CP238, 10 µM (active); with CP247, 5.62 µM (active); in the test on CP250, 3.55 µM (active); with CP252 it was 11.2 µM (active); in the test on CP256, 4.47 µM (active). Moreover, the Potency with CP260 is 3.16 µM (active); in the test on CP262, 4.78 µM (active); in the test with CP265 it was 7.94 µM (active); in the test on CP266, 6.75 µM (active).

Consider `CC[N+](C)(C)c1cccc(O)c1`, for which the Potency entry in the test with CP237, in the test on CP238, in the test on CP247, in the test on CP250, with CP252 and in the test with CP256 was “inactive” each time. For the same compound, the Potency entry with CP260, with CP262, in the test on CP265 and in the test on CP266 was “inactive” throughout.

For the compound `CCCN(CCC)CCc1cccc2c1CC(=O)N2`, the Potency entry with CP237, in the test with CP238, with CP247, in the test on CP250, with CP252 and in the test with CP256 was “inactive” in each case. Further, the Potency entry in the test with CP260, in the test with CP262, in the test with CP265 and in the test on CP266 was “inactive” in each case.

The values above are taken from PubChem BioAssay (NCATS).
